Measured values from the supplement of paper PMC10338343.
± gives the standard deviation.

test system: MILI (PIWIL2) piRISC loaded with L1MC piRNA (26 nt); assay: pre-steady-state target cleavage rate (min^-1); guide: L1MC piRNA 5'p-UAACUAAAUACUAUGCAAGCUGUAGG; MIWI and MILI are mouse PIWI proteins and EfPiwi is from a freshwater sponge; tags in brackets are library labels; higher = faster piRNA-guided slicing of the target; conditions: auxiliary factor: 500 nM mouse GTSF1
In short: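 With or without 500 nM GTSF1 partner protein, 1 nM active affinity-purified piRISC carrying one synthetic guide was mixed with 0.1 nM transcribed, DNA-blocked target RNA library in HEPES–potassium acetate buffer at 33 °C for 0–8 or 0–960 min. Uncleaved targets were sequenced and normalised to depth and to weakly complementary targets, three trials were pooled, and k3 was capped at 0.0001 min^-1. The pre-steady-state cleavage rate came from a burst-and-steady-state fit.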

Row | Sequence | pre-steady-state target cleavage rate
1 | UCCUGGAUGUGCUUGCAUAGUAUUUUGAUA | 0.0122 ± 0.0054
2 | UCCUCCUACAGCUUGCAUAGUAAUUAGUAA | 0.141 ± 0.021
3 | UCCUGGAUGUCCUAGCAUAGUAUUUAGAUA | 0.0302 ± 0.007
4 | UCCUGGAUGUCGUUGACAUAGUAUUUAGUUA | 0.0142 ± 0.0054
5 | UCCUGGAUGUGCUUGCAUAGUAUUUUCAAA | 0.00462 ± 0.0044
6 | UCCUGGAUCAGCUUGCAUAGUAAAUAGUAA | 0.196 ± 0.033
7 | UCCUGCUACAGCUUGCAAUGUAUUUAGUAA | 0.124 ± 0.023
8 | UCCUGGAUCAGGAAGCAUAGUAUUUAGAAA | 0.0247 ± 0.0063
9 | UCCUGGAACAGCAUGCAUAGAAUUUAGUUA | 0.0767 ± 0.018
10 | UCCUGGAUGAGCAUGCAUAGUAUUUACAAA | 0.0679 ± 0.018
11 | UCCUGGUACAGCUUGCAUAGUAUAAUGAAA | 0.0203 ± 0.0077
12 | UCCUGGAUCUCCUUGCAUAGUAUUUUCAAA | 0.0367 ± 0.0088
13 | UCCUCCUACACGUUGCAUAGUAUUUUCAAA | 0.0568 ± 0.017
14 | UCCUGGAUGUCGAUGCAUAGUAUAUAGUAA | 0.063 ± 0.013
15 | UCCUGGUUGUGCUUGCAUAGUAUUUUCAAA | 0.00513 ± 0.005
16 | UCCUGGAUGUCGAAGCAUAGUAUAUUGUUA | 0.00971 ± 0.0047
17 | UCCUGGUACAGCUUGCAUAGAAUUUAGAUA | 0.0253 ± 0.013
18 | UCCUGGAUGAGCUUGCAUAGUCAUUUAGUUA | 0.00477 ± 0.0039
19 | UCCUGGAUGUCGAAGCAUAGUAUUUACUUA | 0.00488 ± 0.0029
20 | UCCUGGAUCAGCUUGCAUAGUAAAAACAAA | 0.027 ± 0.0099
21 | UCCUGGAUGAGCUUGCAAAGUAUUUAGAUA | 0.117 ± 0.022
22 | UCCUGGAUCAGCUUGCAUAGUUUUUACUUA | 0.00933 ± 0.0038
23 | UCCUGCUACAGCAACCAUAGUAUUUAGUAA | 0.35 ± 0.063
24 | UCCUGGAUGUGCUUGCAUAGUAUUUCAGUUA | 0.0278 ± 0.01
